“And” between values parts separate entries of the source, which are not always exact repeats. Identical values can stand only once. The campaign covered roughly 16,000 compounds. About 2,600 (16%) were called active. About 20% were inconclusive and are not listed. Calls follow the shape of the dose curve; as a rule, active = well fitted curve in the direction sought with a large enough effect; inconclusive = small, poorly fitted or top-dose-only effect, or effect the other way; inactive = no such curve, though single readings can be large or run the other way. A selection follows.
% is scaled to controls: 0 for no effect and ±100 for the full control effect.

The target of this assay is Cytochrome P450 2D6 (Homo sapiens) (UniProt P10635). The assay can be described thus: Cytochrome panel assay with activity outcomes. To be noted: recombinant CYP, pro-luciferin dealkylation, luminescence, p450-cyp2d6; series mostly up to 57.1 µM. Here is the method: The P450 gene superfamily is involved in the metabolism and clearance of xenobiotics. This assay used various human CYP P450 isozymes to measure the dealkylation of various pro-luciferin substrates to luciferin. The luciferin is then measured by luminescence after the addition of a luciferase detection reagent. Pro-luciferin substrate concentration in the assay was equal to its KM for its CYP P450 isozyme. Inhibitors and some substrates limit the production of luciferin, and decrease measured luminescence.
Cytochrome P450 2D6 (Homo sapiens), sequence (P10635 whole entry, looked up): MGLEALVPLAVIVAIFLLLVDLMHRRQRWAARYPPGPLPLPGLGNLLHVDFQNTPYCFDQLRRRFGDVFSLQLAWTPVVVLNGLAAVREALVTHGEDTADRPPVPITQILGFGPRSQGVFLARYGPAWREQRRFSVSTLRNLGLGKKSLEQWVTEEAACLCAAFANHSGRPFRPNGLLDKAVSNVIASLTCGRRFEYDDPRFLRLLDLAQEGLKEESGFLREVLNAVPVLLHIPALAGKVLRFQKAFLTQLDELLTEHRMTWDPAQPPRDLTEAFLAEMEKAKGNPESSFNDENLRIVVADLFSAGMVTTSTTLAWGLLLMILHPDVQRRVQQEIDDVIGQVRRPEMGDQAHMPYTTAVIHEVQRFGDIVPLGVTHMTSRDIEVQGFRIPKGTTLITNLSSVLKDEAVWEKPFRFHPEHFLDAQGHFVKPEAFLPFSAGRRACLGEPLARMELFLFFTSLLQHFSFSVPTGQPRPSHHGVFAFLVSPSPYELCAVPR
NCGC Assay Protocol Summary:
1, Reagent, 2 uL, Isozyme and Pro-Luciferin
2, Library compounds, 23 nl, 40 uM to 0.24 nM dilution series
3, Controls, 23 nl, Isozyme specific inhibitor
4, Reagent, 2 uL, NADPH regeneration solution
5, Incubation time, 60 min, Isozyme specific temperature
6, Reagent, 4ul, Detection reagent
7, Incubation time, 20 min, Isozyme specific temperature
8, Detection, 1 sec, ViewLux luminescent read
The luciferase-based P450-GloTM Screening Systems were obtained from Promega (Madison, WI) for CYP 1A2 (V9770), CYP 2C9 (V9790), CYP2 C19 (V9880), CYP 2D6 (V9890), and CYP 3A4 Luciferin-PPXE (V9910) and were adapted for 1,536-well microplates and an automated protocol. The control compounds furafylline for 1A2 (F124), sulfaphenazole for CYP 2C9 (S0758), ketoconazole for CYP 2C19 (K1003), quinidine for 2D6 (Q3625), and ketoconazole for 3A4 (K1003) were purchased from Sigma Aldrich (St. Louis, MO). Recombinant P450 enzymes were obtained from baculovirus constructs expressed in insect cells (BD/Gentest).
Medium-binding white solid Kalypsys plates used. Mixtures kept on ice. 1A2: 10 nM 1A2, 100 uM Luc-ME, 100 mM KPO4; 2C9: 10 nM 2C9, 100 uM Luc-H, 25 mM KPO4; 2C19: 5 nM 2C19, 10 uM Luc-H EGE, 50 mM KPO4; 2D6: 5 nM 2D6, 30 uM Luc-ME EGE, 100 mM KPO4; 3A4: 10 nM, 25 uM Luc-PPXE. All amounts are reflected in their final concentration, working concentration is 2x.
NADPH regeneration solution: 1.3 mM NADP+, 3.3 mM glucose-6-phosphate, 3.3 mM MgCl2, 0.4 U/mL glucose-6-phosphate dehydrogenase for all isozymes, 200 mM KPO4 for 3A4. Mixture prepared at RT but kept on ice during automated run.
RT incubation in auxilliary plate hotel for 1A2, 2D6, and 3A4; 37C for 2C9 and 2C19.
Keywords: P450, CYP1A2, CYP2C19, CYP2C9, CYP2D6, CYP3A4, Luciferase, MLSMR, MLSCN, NIH Roadmap, qHTS, NCGC
With `CCNc1ncc2nc(-c3cccs3)c(=O)n(Cc3cccs3)c2n1`, the AC50 entry was “inactive”. As to `COC(=O)[C@@]1(Cc2ccc(F)cc2)[C@H]2c3cc(C(=O)N4CCCC4)n(CCc4ccc(OC)c(Br)c4)c3C[C@H]2CN1C(=O)c1ccccc1`, the AC50 entry was “inactive”. As to `CC(=O)Nc1cc(S(=O)(=O)Nc2ccccc2)c(C)cc1C`, the AC50 result was “inactive”.

In the case of `COc1cccc(NC(=S)NN2CCN(C)CC2)c1`, the AC50 result is “inactive”. Regarding `CN1CCN(NC(=O)c2ccccc2F)CC1`, the AC50 entry was “inactive”. Consider `COc1ccc(-c2nc3cnc(N(C)C)nc3n(Cc3cccs3)c2=O)cc1`, for which the AC50 result is “inactive”. Consider `COc1ccc(C2CC(=O)c3cnc(Nc4cc(C)cc(C)c4)nc3C2)cc1` (stereo not drawn), for which the AC50 result is “inactive”.

As to `Cc1cc(C)c(C#N)c(OCC(=O)c2ccc(Br)cc2)n1`, the AC50 entry was “inactive”. The same measure, in the same setting: the same measure for `COC(=O)N1CCC[C@@]2(CCN(C(=O)Nc3ccccc3)C2)C1`: “inactive”; for `CN(C)C(=C(C#N)C#N)N1CCN(c2ccc(Cl)c(Cl)c2)CC1`: 1.12 µM (active); for `CCCC(=O)Nc1nnc(SCC(=O)NCc2cccs2)s1`: “inactive”. On to `CCCOc1ccccc1-c1nc2n[nH]nc2c(=O)[nH]1`, for which the AC50 result is “inactive”. As to `O=C(Nc1cccn(Cc2ccc(F)cc2)c1=O)NC1CCCCC1`, the AC50 entry was “inactive”. In the case of `CC[C@H](CO)NCCN[C@@H](CC)CO`, the activity, negative = inhibition is 2.22% [at 25.6 µM] (inactive). Take `CC(C)N=C(Nc1ccc(Cl)cc1)c1cccnc1`: the AC50 result is “inactive”. On to `CC(C)c1ccc2c(c1)CC[C@H]1[C@@](C)(CN)CCC[C@@]21C`, for which the AC50 was 1.26 µM (active).

`CCN(CC)S(=O)(=O)c1cccc(C(=O)N[C@H](C(=O)OCC(=O)NC(=O)NC)C(C)C)c1`: the AC50 entry is “inactive”.

For `CC(C)CO/N=C1/C[C@@H](O)[C@@H](O)[C@@H]2[C@@H]3C(=O)N([C@@H](C)c4ccccc4)C(=O)[C@H]3CC[C@H]12`, the activity, negative = inhibition is -7.99% [at 11.4 µM] (inactive). As to `Fc1ccc2nc(Nc3nc4c(s3)CCCC4)sc2c1`, the AC50 entry is “inactive”. In the case of `CN(C)c1nc(-c2ccccc2C(F)(F)F)nc2ccccc12`, the AC50 was 10 µM (active). Turning to `Cc1ccc(NC(=O)Nc2ncccc2C)cc1`, the AC50 result was “inactive”. For the compound `CC(C)CN1CCCC2(CCN(C(=O)c3csnn3)CC2)C1`, the half-maximal activity concentration (AC50) was 5.01 µM (active). As to `COc1ccc(CNc2ccnc(-c3ccccc3CN(C)C)n2)c(OC)c1`, the AC50 was 1 µM (active). On the same count and under the same terms, under `Oc1ccccc1-c1cc(-c2ccccc2)no1` stands “inactive”; under `CN1CCC2(CC1)CCN(C(=O)c1ccncc1)CC2`, “inactive”.

`O=C1CC[C@H](N2C(=O)c3ccccc3C2=O)C(=O)N1`: the AC50 entry is “inactive”. The same measure, in the same setting: the same measure for `O=C(NCc1ccccc1Cl)C1CCN(S(=O)(=O)N2CCC3(CC2)OCCO3)CC1`: “inactive”; for `Cc1cccc(N2CCN(C(=O)CSCc3c(C)noc3C)CC2)c1C`: “inactive”. As for `CCCc1ncc(C[n+]2ccccc2C)c(N)n1`, the AC50 result is “inactive”. `CN(C)CCCNc1ncnc2nc[nH]c12`: the activity, negative = inhibition was 1.66% [at 11.4 µM] (inactive). As for `CCOc1ccc(C2=Nn3c(nnc3-c3ccco3)SC2)cc1`, the AC50 entry is “inactive”. As for `C/C(CC(=O)NCc1ccco1)=N\NC(=O)Cc1ccccc1`, the AC50 entry was “inactive”. On to `Clc1ccc2c(c1)C=Nc1c(NCc3ccccc3)ncnc1O2`, for which the AC50 entry was “inactive”. Turning to `Cc1ccc(N=CC2=C(O)CC(c3ccco3)CC2=O)cc1` (stereo not drawn), the AC50 entry was “inactive”. For `O=C(Cn1cnc([N+](=O)[O-])c1)NCc1ccc(F)cc1`, the AC50 entry was “inactive”. Take `Nc1ccc(S(=O)(=O)Nc2ccc(Cl)nn2)cc1`: the activity, negative = inhibition is 6.78% [at 25.6 µM] (inactive).

For the compound `Nc1nc(N)nc(CC(=O)O)n1`, the activity, negative = inhibition was -1.79% [at 11.4 µM] (inactive). Turning to `CC(=O)Nc1ccc2nc(C3CCCCC3)[nH]c2c1`, the concentration at half-maximal activity (AC50) is 12.6 µM (active). For `CCC(=S)/C=C1\Sc2ccccc2N1CCCS(=O)(=O)O`, the AC50 entry is “inactive”. Take `Cc1cc(C)c(C(N)=O)c(SCC(=O)c2ccc(Cl)cc2)n1`: the AC50 result was “inactive”. As for `COc1cc(C(=O)NCCC(C)C)c([N+](=O)[O-])cc1OC`, the AC50 result was “inactive”.

For `O=C(Nc1ccccc1)N(Cc1ccccc1)CC(O)C(F)(F)F` (stereo not drawn), the AC50 result is “inactive”. On to `CCNc1ncc2nc(-c3ccc(Cl)cc3)c(=O)n(C3CC3)c2n1`, for which the AC50 entry was “inactive”.

Turning to `CCOC(=O)CNC(=O)c1cccnc1`, the AC50 entry was “inactive”. Turning to `CC(C)COc1ccc(C(=O)Nc2scc(-c3ccc(Cl)cc3Cl)c2C(N)=O)cc1`, the AC50 entry is “inactive”. Take `CCc1cccc2c(C=C(C#N)C#N)cn(CC(=O)N3CCCCC3)c12`: the AC50 entry was “inactive”. Take `O=C1[C@H]2[C@H]3[C@H](O)[C@H](O)C/C(=N/OC[C@@H](O)COCc4ccco4)[C@@H]3CC[C@@H]2C(=O)N1Cc1ccc2c(c1)OCO2`: the activity, negative = inhibition is 0.398% [at 11.4 µM] (inactive). On to `CCCc1nnc(SCC(=O)O)n1/N=C/c1ccc2c(c1)OCO2`, for which the AC50 result is “inactive”. Regarding `CC(C)(C)NC[C@@H](O)c1ccc(O)c(CO)n1`, the activity, negative = inhibition is -1.17% [at 11.4 µM] (inactive).

Consider `COc1ccc2c(c1)Cc1sc(NC(=O)c3ccco3)nc1-2`, for which the AC50 entry is “inactive”. `CSc1ccc2c(c1)[C@H](N1CCN(C)CC1)Cc1ccccc1S2`: the concentration at half-maximal activity (AC50) was 3.98 µM (active) and 1.58 µM (active) and 316 nM (active). Regarding `CCc1ccc(C2=Nn3c(nnc3-c3cccs3)SC2)cc1`, the half-maximal activity concentration (AC50) is 2.82 µM (active). On the same count and under the same terms, under `Cc1ccc(C(=O)N/N=C/c2cc(C)n(-c3ccc(Br)cc3)c2C)cc1[N+](=O)[O-]` stands “inactive”; under `CCN(CC)C(=O)c1cc2cc([N+](=O)[O-])ccc2s1`, “inactive”; under `Cc1cc(C2CCCCC2)n(O)c(=O)c1`, “inactive”. `CC(C)NCCOCCSc1ccc(Cl)cc1`: the AC50 was 3.55 µM (active). As to `O=C1CC(=O)N(CCc2ccc(F)cc2)C(=O)N1`, the AC50 result is “inactive”.

For the compound `COc1ccc2[nH]cc(CCNc3ncnc4ccc(-c5ccccc5OC)cc34)c2c1`, the half-maximal activity concentration (AC50) was 3.98 µM (active). As to `COc1cccc(Nc2ncc3nc(-c4ccc(Cl)cc4)c(=O)n(CCC#N)c3n2)c1`, the AC50 entry was “inactive”. For the compound `C#C[C@]1(O)CC[C@@H]2[C@H]3CCC4=CCCC[C@@H]4[C@@H]3CC[C@@]21C`, the activity, negative = inhibition was -2.89% [at 25.6 µM] (inactive). In the case of `Cn1cc(-c2nc3cncnc3n(Cc3ccc(F)cc3)c2=O)c2ccccc21`, the AC50 result is “inactive”. Turning to `Oc1cc2c(c(Cl)c1O)CCNC[C@H]2c1ccccc1`, the half-maximal activity concentration (AC50) is 10 µM (active). `S=C(NCc1ccco1)N1CCN(C(c2ccccc2)c2ccccc2)CC1`: the AC50 is 7.94 µM (active).

`O=C(Nc1ccccc1)OC[C@H](CN1CCCCC1)OC(=O)Nc1ccccc1`: the AC50 is 0.398 µM (active). Turning to `Cc1cccc(N/C(N)=N/c2nc(C)cc(C)n2)c1`, the concentration at half-maximal activity (AC50) was 2.82 µM (active).

Consider `O=C(N/N=C1\CCCc2ccccc21)c1ccc([N+](=O)[O-])cc1Cl`, for which the AC50 result was “inactive”. In the case of `CCCCNC(=O)C1CC(=O)N(CCC(C)C)C1` (stereo not drawn), the AC50 result is “inactive”. For the compound `O=S(=O)(c1ccccc1)c1cnc(-c2cccnc2)nc1-c1ccc(Cl)cc1Cl`, the AC50 result is “inactive”.

These data come from PubChem BioAssay AID1851 (National Center for Advancing Translational Sciences (NCATS), 2009).
